Test results reported in PubChem BioAssay AID2284181 (EPA ToxCast).
Records with an inconclusive call do not appear. The source made the active and inactive calls. Rule for the calls: active = hit-call score of the fitted dose curve at least 0.9, where 1 is the maximum; inconclusive = response in the unintended direction; inactive = score below 0.9.

target: human Serotonin Receptor 5-HT1A, HTR1A (gene 3350) (UniProt P08908); test: ERF_FR_GPCR_hHTR1A: Eurofins (ERF) G Protein-Coupled Receptor (GPCR) Radioligand Binding LeadHunter Assay for human Serotonin Receptor 5-HT1A Agonism, conducted at France lab site
Sequence (P08908 whole entry, looked up): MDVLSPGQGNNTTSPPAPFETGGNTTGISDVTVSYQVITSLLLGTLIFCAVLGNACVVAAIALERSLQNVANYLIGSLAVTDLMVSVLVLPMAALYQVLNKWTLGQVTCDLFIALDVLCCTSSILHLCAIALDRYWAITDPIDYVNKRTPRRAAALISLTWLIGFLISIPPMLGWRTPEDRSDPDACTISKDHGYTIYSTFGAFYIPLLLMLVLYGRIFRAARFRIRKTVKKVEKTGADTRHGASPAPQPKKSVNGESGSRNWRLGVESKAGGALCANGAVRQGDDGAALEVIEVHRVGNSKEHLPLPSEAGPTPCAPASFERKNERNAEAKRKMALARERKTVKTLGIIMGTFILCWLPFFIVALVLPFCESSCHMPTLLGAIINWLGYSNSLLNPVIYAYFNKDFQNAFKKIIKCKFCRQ
Procedure: ERF_FR_GPCR_hHTR1A is a biochemical, single-readout assay that uses extracted gene-proteins in a cell-free assay. Measurements were taken 1 hour after chemical dosing in a 96-well plate. See 5-HT1A Human Serotonin GPCR Binding (Agonist Radioligand) Assay, Cerep.ERF_FR_GPCR_hHTR1A is an assay component calculated from the ERF_FR_GPCR_hHTR1A assay. It is designed to measure radioligand binding using a type of binding reporter as detected by scintillation counting with radiometry technology.Data from the assay component ERF_FR_GPCR_hHTR1A was analyzed at the assay endpoint, ERF_FR_GPCR_hHTR1A, in the positive analysis fitting direction relative to DMSO as the negative control and baseline of activity. Using a type of binding reporter, gain-of-signal activity can be used to understand changes in binding as they relate to gene HTR1A. To generalize the intended target to other relatable targets, this assay endpoint is annotated to the gpcr intended target family, where the subfamily is serotonin.
Human cells are incubated for 60 minutes at room temprature with [3H]8-OH-DPAT ligand (0.5 nM) and 8-OH-DPAT as control inhibitor. Test Sample Requirements: Minimum for 1) Screen: 60 ul of 10 mM stock -OR- 1 mg (pre-weighed) for 10 uM final testing. 2) Dose Response: 90 ul of 10 mM stock -OR- 1 mg (pre-weighed) for a top concentration at 10 uM.

| Structure (SMILES) | outcome | AC50 |
| --- | --- | --- |
| CCCCC[C@H](O)CC(=O)CCc1ccc(O)c(OC)c1 | inactive |  |
| O=C(/C=C/c1ccc(O)cc1)CC(=O)/C=C/c1ccc(O)cc1 | inactive |  |
| COc1cc(/C=C/C(=O)CC(=O)/C=C/c2ccc(O)c(OC)c2)ccc1O |  | 2.01 µM (active) |
